The values below come from PubChem BioAssay (NCI).

What all share (test): NCI-60 one-dose screen, 48 h (100 = growth as untreated, 0 = no growth, -100 = all killed)
What all share (settings): 10 µM unless noted

Assay [1] deals with NCI-H226 lung.
Assay [2] deals with NCI-H322M lung.
The test system of assay [3] is HOP-62 NSCLC.
The test system of assay [4] is NCI-H460 lung.
In assay [5] the test system is HOP-92 NSCLC.
The subject of assay [6] is NCI-H522 lung.
Assay [7] deals with A549/ATCC NSCLC.
In assay [8] the test system is 786-0 renal.
For assay [9], the system named is COLO 205 colon.
Assay [10] has as its system DU-145 prostate.
Assay [11] relates to K-562 leukemia.
Assay [12] has as its system MALME-3M melanoma.
Assay [13] concerns MDA-MB-231 breast.
In assay [14] the test system is RXF 393 renal.
The test system of assay [15] is SF-268 CNS.
For assay [16], the system named is SF-295 CNS.
Assay [17] deals with SF-539 CNS.
The subject of assay [18] is UACC-257 melanoma.
The subject of assay [19] is M14 melanoma.

Each structure is given as a SMILES string. The panel holds about 83,000 compounds, 20% with a hit somewhere; the sample as a whole holds those more often.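 For each line, cells grew in 96-well plates with the test compound present at a single concentration for 48 hours.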 A number with no mark means an inactive call. Activity calls are given as the source filed them. Rule for the calls: active = growth percent below 10; inactive = the rest.

In the case of `N#Cc1c(-c2ccccc2)nc2c(c(-c3ccccc3)nn2-c2ccccc2)c1-c1ccc(N2CCOCC2)cc1`, the growth in [1] was 92.7%; in [2], 92.3%; in assay [3] it was 95.3%; in [4] it was 92.5%; in assay [5] it was 85.8%; in assay [6], 92%. For the same compound, the growth is 77.2% in assay [7]; 86.3% in [8]; 79.6% in assay [9]; 91.5% in assay [10]; -20% (active) in [11]; 104% in assay [12]. Further, the growth in assay [13] is 97.3%; in [14], 95%; in assay [15] it was 104%; in assay [16], 107%; in [17], 93.7%; in [18], 101%. Moreover, in assay [19], the growth is 92.3%.
For the compound `CCOC(=O)C1=C(C)N=C2SC=C(c3ccccc3)N2[C@H]1c1cn[nH]c1-c1ccc(Cl)cc1`, the growth was 66.4% in [1]; 78.7% in assay [2]; 63% in assay [3]; 43.3% in [4]; -1.56% (active) in assay [5]; -56.8% (active) in assay [6]. The growth in assay [7] is 56.4%; in assay [8] it was 49.6%; in assay [9], 57.1%; in [10], 64.6%; in assay [11], 40.5%; in [12], -27.9% (active). The growth in assay [13] is 41.9%; in [14] it was 61.2%; in [15] it was 44.8%; in assay [16], 41%; in assay [17], 44.4%; in assay [18], 52.6%. Moreover, the growth in assay [19] was 47.7%.
`CCC/C(=N\NC(N)=O)C(OC)OC`: the growth in [1] was 108%; in assay [2], 109%; in [3], 109%; in [4] it was 109%; in assay [5], 68.4%; in assay [6], 79.9%. The growth in assay [7] is 93.6%; in [8] it was 99.4%; in assay [9], 110%; in [10], 96.2%; in assay [11], 118%; in assay [12], 99.5%. In addition, the growth is 85.8% in [13]; 102% in assay [14]; 98.9% in [15]; 112% in assay [16]; 89.2% in assay [17]; 103% in assay [18]. Further, the growth in assay [19] was 96.9%.
As to `O=C(CN1C(=O)/C(=C/c2ccco2)SC1=S)NCCc1c[nH]c2ccc(F)cc12`, the growth in assay [1] was 92.4%; in [2], 102%; in [3], 117%; in assay [4] it was 103%; in assay [6] it was 82.5%; in assay [7], 102%. In addition, the growth in [8] was 104%; in assay [10] it was 108%; in assay [11], 101%; in assay [12], 108%; in assay [13], 102%; in [14], 110%. For the same compound, the growth was 93.6% in assay [15]; 99.4% in assay [16]; 95.2% in [17]; 113% in assay [18]; 106% in assay [19].
Take `COC1=CC(c2ccc[nH]2)=N/C1=C\c1[nH]c(C)c(CC(=O)OCc2ccccc2)c1C`: the growth was 10.5% in assay [1]; 25.9% in assay [2]; 1.96% (active) in assay [3]; 7.86% (active) in assay [4]; -16.8% (active) in assay [5]; -33.4% (active) in assay [6]. For the same compound, the growth is 5.03% (active) in assay [7]; -23.7% (active) in [8]; -4.75% (active) in [9]; 20.8% in assay [10]; 2.58% (active) in assay [11]; -67.9% (active) in assay [12]. Besides, the growth in [13] is -13.6% (active); in [14], -26.7% (active); in [15] it was 9.87% (active); in assay [16], -50.1% (active); in assay [17], -4.33% (active); in assay [18] it was -25% (active). Besides, the growth in [19] is -55.9% (active).
For `Nc1c(C(=O)Nc2cccc3ncccc23)sc2nc3c(cc12)C(=O)CCC3`, the growth in assay [1] was 62.2%; in [2], 62.2%; in assay [3], 39%; in assay [4], 19.9%; in assay [5], 41.8%; in assay [6] it was 11.1%. Moreover, the growth in [7] was 49.6%; in [8] it was 56.5%; in assay [9] it was 45.9%; in [10] it was 69.9%; in [11], 31.1%; in assay [12], 74.8%. The growth was 58% in [13]; 29.3% in [14]; 71% in [15]; 21.3% in assay [16]; 51.8% in assay [17]; 41.6% in assay [18]. Also, in assay [19], the growth was 50.5%.
`Cc1ccccc1CNc1c2ccccc2nc2ccccc12`: the growth was 29% in [2]; 28.1% in assay [3]; 6.94% (active) in assay [4]; -1.03% (active) in [5]; 50% in [6]; 19.7% in assay [7]. The growth is 24.3% in assay [8]; -18.5% (active) in assay [9]; 30.6% in assay [10]; 5.04% (active) in assay [11]; 15.2% in assay [12]; 39.9% in assay [13]. Moreover, the growth in assay [14] is 7.78% (active); in assay [15] it was 42.9%; in assay [16], 29.5%; in assay [17] it was 3.3% (active); in assay [18], 32.7%; in assay [19] it was 13.1%.
Turning to `N#C/C(=C\c1ccc(Br)cc1)c1cc2ccccc2[nH]1`, the growth in [1] was 92.7%; in assay [2], 91.6%; in [3], 86.3%; in assay [4], 96.1%; in assay [5], 70.4%; in [6] it was 85%. In addition, the growth in assay [7] is 101%; in assay [8], 93.3%; in assay [9], 105%; in assay [10], 104%; in assay [11], 86.4%; in assay [12], 99.3%. Besides, the growth was 79.5% in assay [13]; 115% in assay [14]; 102% in assay [15]; 95.6% in assay [16]; 93.3% in [17]; 100% in assay [18]. For the same compound, in assay [19], the growth is 101%.
